FBW7 act: activators of human E3 ligase FBW7; AlphaScreen FBW7–phospho-cyclin E peptide binding, activator screen; normalized activity (activation), % at 26.1 µM; actives 0.13% (n = 650,000); AID 1259310; in the data active = normalized activity above about 1.9%;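 note: purified mutant Fbw7 with reduced substrate affinity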
MITF primary: inhibitors of human MITF. O75030. AlphaScreen MITF homodimerization, bead proximity signal. inhibition, % at 2.6 µM. actives 0.91% (n = 650,000); in the data active = inhibition above about 50%
Target sequence (O75030 whole entry, looked up): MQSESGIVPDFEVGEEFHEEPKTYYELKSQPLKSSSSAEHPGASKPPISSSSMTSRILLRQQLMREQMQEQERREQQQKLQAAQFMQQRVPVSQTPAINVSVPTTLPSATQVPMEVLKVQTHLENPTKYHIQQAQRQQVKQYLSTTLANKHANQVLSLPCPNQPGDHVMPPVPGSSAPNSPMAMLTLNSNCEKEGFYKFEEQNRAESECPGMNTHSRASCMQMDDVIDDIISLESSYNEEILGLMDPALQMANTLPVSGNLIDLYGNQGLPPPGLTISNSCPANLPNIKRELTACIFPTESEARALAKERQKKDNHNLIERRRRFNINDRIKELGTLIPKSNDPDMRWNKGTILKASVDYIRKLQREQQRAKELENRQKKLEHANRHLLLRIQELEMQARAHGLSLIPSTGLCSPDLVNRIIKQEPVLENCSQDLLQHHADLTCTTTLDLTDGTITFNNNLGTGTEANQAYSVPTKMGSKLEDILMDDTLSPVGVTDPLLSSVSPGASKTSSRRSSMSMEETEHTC
GPR151 activ: human GPR151 activation | Q8TDV0 | PathHunter beta-arrestin GPR151 cells, luminescence | activation, % at 11.2 µM | actives 1% (n = 650,000) | AID 1508602; in the data active = activation above about 4.9%
TEAD-YAP inh: TEAD-YAP interaction inhibition; HEK-TIYL cells, TEAD-Gal4/YAP UAS-luciferase luminescence; inhibition, % at 9.12 µM; actives 1.4% (n = 640,000); AID 1259422; in the data active = inhibition above about 32%
Of the large screens only hits and unclear results are named; the others gave an inactive call. Rows were chosen to be rich in hits. Some 3.5% of all compounds tested hit in one or more screens of this group.

COc1cccc(-n2cc(C(=O)Nc3nccs3)c3ccccc3c2=O)c1	TEAD-YAP inh 43
CCN(CC)C(=O)C1CCCN(c2nc(C)cc(NCc3cccc(C(F)(F)F)c3)n2)C1 (stereo not given)	TEAD-YAP inh 35
N#CC1=C(N)N(c2ccccc2)S(=O)(=O)c2cc([N+](=O)[O-])ccc21	TEAD-YAP inh 56
COc1cc2nc(N(C)C)nc(N)c2cc1OC	TEAD-YAP inh 60.5
COc1ccc(OC)c(CNCc2ccc3c(c2)OCO3)c1	none
COCCCNC(=O)c1ccc2c(c1)N=C(C)c1c(C)ccc(C)c1S2	TEAD-YAP inh 55.9
CN1CCN(c2nc(Nc3ccc(Br)cc3)nc3ccccc23)CC1	none
CCCn1cc(-c2ccc(Nc3nccc(-c4cncc(N5CCOCC5)c4)n3)cc2)cn1	TEAD-YAP inh 46.8
O=c1oc2ccccc2cc1-c1cn(-c2ccccc2F)c(=S)[nH]1	TEAD-YAP inh 68
CCN1/C(=C2/N=C(c3ccccc3)OC2=O)C=Cc2ccccc21	none
CCC(C)n1c(SCc2ccccc2Cl)nc2ccsc2c1=O (stereo not given)	TEAD-YAP inh 51
COc1ccc(-c2ncc(C(=O)NCc3cccc(C(F)(F)F)c3)s2)cc1	none
COc1cccc(C(=O)Nc2ccc(Nc3cc(-n4cccn4)ncn3)cc2)c1	TEAD-YAP inh 67.9
CCn1c(SCC(=O)Nc2cc(F)ccc2C)nc2c(-c3ccccc3)csc2c1=O	none
Nc1ccc(-c2cn3c4c(sc3n2)CCCC4)cc1	none
O=C1OC(/C=C/c2cccc(Cl)c2Cl)=NC/1=C\c1ccccc1Cl	none
Cc1ccc(NC(=O)c2sc3nc4c(c(-c5cccs5)c3c2N)CCCC4)cc1C	none
CCn1c(-c2ccc(OC)cc2)csc1=Nc1ccc(NC(C)=O)cc1	TEAD-YAP inh 64.7
COc1cccc(-c2nc3cc(N)ccc3o2)c1	TEAD-YAP inh 49
COc1ccc(N2C(=O)NC3CC2(C)Oc2ccc(Cl)cc23)cc1OC (stereo not given)	FBW7 act 2.2
O=C(NC12CC3CC(CC(C3)C1)C2)c1ccc(CN2CCCC(O)C2)[nH]c1=O (stereo not given)	none
COc1cc(C(=O)Nc2cccc([N+](=O)[O-])c2)cc(OC)c1OC	none
c1cncc(-c2cc(NCCCn3ccnc3)nc(-c3ccncc3)n2)c1	none
C(=N\Nc1nnc2c(n1)[nH]c1ccccc12)/c1ccccn1	TEAD-YAP inh 56
CC(=O)C1=C(C)NC(=O)NC1c1ccco1 (stereo not given)	none
CCOc1ccc(CN2CCN(Cc3cnc(N4CCOCC4)s3)CC2CCO)cc1 (stereo not given)	none
Cc1ccc(N2C(=O)c3cccc(N)c3C2=O)c(C)c1	TEAD-YAP inh 33
O=C1CCCN1CCCNc1nccc(Nc2ccc(Oc3ccccc3)cc2)n1	TEAD-YAP inh 39
O=C(CCCl)Nc1ncc(Cc2ccccc2)s1	none
CCC(CC)C(=O)Nc1nc(-c2ccccc2)cs1	none
COc1cc(C(=O)N2N=C(C)CC2(O)C(F)(F)F)ccc1O (stereo not given)	none
COc1ccc(-c2cc(O)c3c(C)oc(C)c3c(=O)c2)cc1	none
COC(=O)c1ccc(NC(=O)c2cc([N+](=O)[O-])ccc2Br)cc1	TEAD-YAP inh 33
COc1cccc(-c2nc3sc4c(c3c(=O)n2Cc2ccccc2F)CCCC4)c1	TEAD-YAP inh 32
CCCCNC(=O)c1ccccc1NS(C)(=O)=O	none
CC(=O)NC1(c2ccccc2)CCN(CC(=O)NC(C)C)CC1	none
CCCCc1ccc(-c2nc(Nc3cc(Sc4ccc(F)cc4)cc([N+](=O)[O-])c3)c3ccccc3n2)cc1	TEAD-YAP inh 57.3
COc1ccc(-c2c(C)oc3cc(O)ccc3c2=O)cc1	none
C=CCNC(=O)CN1C(=O)C(CC)Oc2ccccc21 (stereo not given)	none
CCOCCCNC(=O)CSc1nc2nc(C)c(Cc3ccccc3Cl)c(C)n2n1	none
Cc1cc(C(=O)N/N=C/c2cccc([N+](=O)[O-])c2)c2ccccc2n1	none
CCOc1ccccc1NC(=O)C(C)N(c1ccc(Cl)cc1)S(C)(=O)=O (stereo not given)	none
CCOC(=O)CS(=O)(=O)c1ccc(C(=O)N2CCN(c3cccc(C)c3C)CC2)cc1[N+](=O)[O-]	TEAD-YAP inh 34.2
COCCN(CC(=O)NCCc1ccccc1)C(=O)CCC(=O)Nc1cc(C)ccn1	TEAD-YAP inh 33
O=C(Nc1noc2ccccc12)c1c(F)cccc1F	TEAD-YAP inh 57
Cc1[nH]ncc1-c1ccc(NC(=O)C2COc3ccc(F)cc3C2)c(N(C)CCN(C)C)c1 (stereo not given)	none
COc1ccccc1CNc1nc(C)nc2sc(C)cc12	TEAD-YAP inh 48
O=C1NC2(CCN(C(=O)c3ccccc3F)CC2)Nc2ccccc21	none
COCCN1CCN(Cc2nc(Nc3ccccc3)c3ccccc3n2)CC1	none
Cc1cc(=O)[nH]c(NC2CCN(C(=O)C(C)(C)c3ccc(Cl)cc3)CC2)n1	none
CC(C)=C1C2C=CC1C1C(=O)N(c3ccc(C#N)cc3)C(=O)C21 (stereo not given)	none
NC(=O)c1ccccc1Nc1cc(NC(=O)Cc2ccc3ccccc3c2)ncc1C(F)(F)F	TEAD-YAP inh 93.3
O=S(=O)(Nc1ccc(Cc2ccncc2)cc1)c1ccc(Cl)cc1	TEAD-YAP inh 38
COc1cc(Br)c(/C=C(\C#N)c2nc3ccccc3[nH]2)cc1OC	none
COc1cccc(-c2c(NC(=O)c3cccs3)oc3ccc(Cl)cc3c2=O)c1	none
Nc1c(C(=O)Nc2cccc(C(=O)O)c2)sc2nc3c(cc12)CCC3	TEAD-YAP inh 57
COc1ccc(C)cc1NC(=O)CCCOc1ccc(C(C)=O)cc1	none
CC1(C)CC(=O)C2=C(C1)N(c1sc3c(c1C#N)CCCCC3)C(N)=C(C#N)C2c1ccc(F)cc1 (stereo not given)	none
N#C/C(=C\c1ccc(O)c(O)c1)C(=O)c1ccc(O)c(O)c1	MITF primary 86
OCC#CCSc1ncnn1-c1ccccc1	FBW7 act 7.2
CCCCC[C@H](O)/C=C/[C@H]1[C@H](O)CC(=O)[C@@H]1CCCCC(=O)O	none (no result: FBW7 act, TEAD-YAP inh)
N#CC1=C(N)Oc2cc(N)ccc2C1C1CCCCC1 (stereo not given)	TEAD-YAP inh 46
COc1ccccc1C(=O)Nc1cc(-c2nc3cc(C(C)C)ccc3o2)ccc1Cl	TEAD-YAP inh 35
CNC(=O)c1cc(F)ccc1Nc1cc(Nc2cc(-c3cncnc3)nc(C)n2)ncc1C(F)(F)F	TEAD-YAP inh 55
CC(=O)NC1=NN(C(C)=O)C(C)(c2cccc(OC(C)=O)c2)S1 (stereo not given)	TEAD-YAP inh 64
COc1ccc2c(c1)CC(C(=O)Nc1ccc(-c3cn[nH]c3)cc1OCCO)CO2 (stereo not given)	TEAD-YAP inh 39
Cc1c(C(=O)OC2CCCC2)[nH]c2c1C(=O)CC(c1ccco1)C2 (stereo not given)	TEAD-YAP inh 55
CCS(=O)(=O)c1ncc(Cl)c(C(=O)Nc2ccccc2C(F)(F)F)n1	TEAD-YAP inh 35.2
O=C(CSc1ncccc1C(=O)O)c1ccc2c(c1)OCCO2	TEAD-YAP inh 34

Compound activity: PubChem BioAssay, The Scripps Research Institute Molecular Screening Center
